Results as given in the supplement of paper PMC4022240.
± gives the standard deviation.

Columns and labels:
Assay in all cases: peptide microarray binding signal (635 nm), min-max normalized on array (fraction of array maximum); higher = stronger binding
Settings in all cases: peptide region: H3 5-17
[1] = target: T1, HaloTag-ATRX ADD domain (163-292)
T1 chain: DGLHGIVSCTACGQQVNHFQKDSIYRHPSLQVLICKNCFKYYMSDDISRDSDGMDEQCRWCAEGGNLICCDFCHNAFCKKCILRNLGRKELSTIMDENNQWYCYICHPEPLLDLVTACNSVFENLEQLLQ
In short: (§1)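 Arrays carried histone 13-mer peptide–cellulose conjugates printed in triplicate on nitrocellulose alongside a Cy3 tracer. After overnight blocking at 4°C, they were incubated for 1 h at 4°C with biotin-labelled HaloTag reader fusions (10 nM to 1 μM) plus streptavidin-Alexa Fluor 647, or with rabbit histone antibodies (1:10,000 to 1:2,000) plus anti-rabbit Alexa 647. Scanning on an Axon GenePix 4000B used 635 nm for signal and 532 nm for misprints. The binding signal reported is each triplicate's mean spot intensity after per-library min-max scaling.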

[2] = target: HaloTag-ING2 PHD (mouse Ing2 200-280)
In short: as §1

[3] = target: anti-H3K4me3 antibody ab8580
In short: as §1

[4] = target: anti-H3K9me3 antibody ab8898
In short: as §1

[5] = peptide modifications: H3R8cit H3K9me1, binder concentration: 1:2,000 dilution
[6] = peptide modifications: H3R8cit H3K9me1, binder concentration: 1:10,000 dilution
[7] = peptide modifications: H3R8cit, binder concentration: 1:2,000 dilution
[8] = peptide modifications: H3R8cit, binder concentration: 1:10,000 dilution
[9] = peptide modifications: H3R8cit H3S10ph, binder concentration: 1:2,000 dilution
[10] = peptide modifications: H3R8cit H3S10ph, binder concentration: 1:10,000 dilution
[11] = peptide modifications: H3R8me1, binder concentration: 1:2,000 dilution
[12] = peptide modifications: H3R8me1, binder concentration: 1:10,000 dilution
[13] = peptide modifications: H3R8me1 H3S10ph, binder concentration: 1:2,000 dilution
[14] = peptide modifications: H3R8me1 H3S10ph, binder concentration: 1:10,000 dilution
[15] = peptide modifications: H3R8me2a H3T11ph, binder concentration: 1:2,000 dilution
[16] = peptide modifications: H3R8me2a H3T11ph, binder concentration: 1:10,000 dilution
[17] = peptide modifications: H3R8me2a H3K9me1, binder concentration: 1:2,000 dilution
[18] = peptide modifications: H3R8me2a H3K9me1, binder concentration: 1:10,000 dilution
[19] = peptide modifications: H3R8me1 H3K9me1, binder concentration: 1:2,000 dilution
[20] = peptide modifications: H3R8me1 H3K9me1, binder concentration: 1:10,000 dilution
[21] = peptide modifications: H3R8me1 H3K9me2, binder concentration: 1:2,000 dilution
[22] = peptide modifications: H3R8me1 H3K9me2, binder concentration: 1:10,000 dilution
[23] = peptide modifications: H3R8me2a, binder concentration: 1:2,000 dilution
[24] = peptide modifications: H3R8me2a, binder concentration: 1:10,000 dilution

Which “peptide microarray binding signal” value ([1]; peptide modifications: H3R8cit H3K9me1, binder concentration: 50 nM) does the source give for QTARKSTGGKAPR [H3 5-17 Q T A Rcit Kme S T G G K A P R] here?
The value was 0.00686 ± 0.00018.

What about the “peptide microarray binding signal” value ([1]; peptide modifications: H3R8cit H3K9me1, binder concentration: 500 nM) of the same binder?
Its value is 0.0113 ± 0.00044.

And the “peptide microarray binding signal” value ([2]; peptide modifications: H3R8cit H3K9me1, binder concentration: 10 nM)?
Its value is 0.0186 ± 0.0018.

And the “peptide microarray binding signal” value ([2]; peptide modifications: H3R8cit H3K9me1, binder concentration: 100 nM)?
The value was 0.0317 ± 0.0022.

What about the “peptide microarray binding signal” value [3, 5] of the same binder?
Its value is 0.00427 ± 0.00041.

And the “peptide microarray binding signal” value [3, 6]?
The value was 0.00394 ± 6.2e-05.

What about the “peptide microarray binding signal” value [4, 5] of the same binder?
The value was 0.00462 ± 0.00021.

And the “peptide microarray binding signal” value [4, 6]?
Its value is 0.00311 ± 7e-05.

What does the source list for QTARKSTGGKAPR [H3 5-17 Q T A Rcit K S T G G K A P R]?
peptide microarray binding signal ([1]; peptide modifications: H3R8cit, binder concentration: 50 nM): 0.0063 ± 0.00069; peptide microarray binding signal ([1]; peptide modifications: H3R8cit, binder concentration: 500 nM): 0.00719 ± 0.0018; peptide microarray binding signal ([2]; peptide modifications: H3R8cit, binder concentration: 10 nM): 0.0115 ± 0.0029; peptide microarray binding signal ([2]; peptide modifications: H3R8cit, binder concentration: 100 nM): 0.00574 ± 0.00039; peptide microarray binding signal [3, 7]: 0.00504 ± 0.0019; peptide microarray binding signal [3, 8]: 0.0142 ± 0.0043; peptide microarray binding signal [4, 7]: 0.00642 ± 0.0027; peptide microarray binding signal [4, 8]: 0.00588 ± 0.00093

With QTARKSTGGKAPR [H3 5-17 Q T A Rcit K Sph T G G K A P R] as the binder, how does the “peptide microarray binding signal” value ([1]; peptide modifications: H3R8cit H3S10ph, binder concentration: 50 nM) read?
The value was 0.00417 ± 0.00041.

What about the “peptide microarray binding signal” value ([1]; peptide modifications: H3R8cit H3S10ph, binder concentration: 500 nM) of the same binder?
Its value is 0.0107 ± 0.0011.

And the “peptide microarray binding signal” value ([2]; peptide modifications: H3R8cit H3S10ph, binder concentration: 10 nM)?
The value was 0.00949 ± 0.0015.

What about the “peptide microarray binding signal” value ([2]; peptide modifications: H3R8cit H3S10ph, binder concentration: 100 nM) of the same binder?
The value was 0.0187 ± 0.0059.

And the “peptide microarray binding signal” value [3, 9]?
Its value is 0.00211 ± 0.00036.

What about the “peptide microarray binding signal” value [3, 10] of the same binder?
The value was 0.00194 ± 0.00019.

What about the “peptide microarray binding signal” value [4, 9] of the same binder?
Its value is 0.00183 ± 0.00048.

And the “peptide microarray binding signal” value [4, 10]?
Its value is 0.00133 ± 7.9e-05.

How did the “peptide microarray binding signal” value ([1]; peptide modifications: H3R8me1, binder concentration: 50 nM) turn out when QTARKSTGGKAPR [H3 5-17 Q T A Rme K S T G G K A P R] was run?
The value was 0.00589 ± 0.00021.

What about the “peptide microarray binding signal” value ([1]; peptide modifications: H3R8me1, binder concentration: 500 nM) of the same binder?
The value was 0.00448 ± 0.00015.

And the “peptide microarray binding signal” value ([2]; peptide modifications: H3R8me1, binder concentration: 10 nM)?
Its value is 0.0037 ± 7.9e-05.

What about the “peptide microarray binding signal” value ([2]; peptide modifications: H3R8me1, binder concentration: 100 nM) of the same binder?
The value was 0.00262.

What about the “peptide microarray binding signal” value [3, 11] of the same binder?
The value was 0.0014 ± 0.00011.

And the “peptide microarray binding signal” value [3, 12]?
The value was 0.00417 ± 0.00061.

What about the “peptide microarray binding signal” value [4, 11] of the same binder?
Its value is 0.00305 ± 0.00038.

What about the “peptide microarray binding signal” value [4, 12] of the same binder?
Its value is 0.00755 ± 0.00014.

QTARKSTGGKAPR [H3 5-17 Q T A Rme K Sph T G G K A P R] was tested. Which “peptide microarray binding signal” value ([1]; peptide modifications: H3R8me1 H3S10ph, binder concentration: 50 nM) did it give?
Its value is 0.0079 ± 0.00028.

And the “peptide microarray binding signal” value ([1]; peptide modifications: H3R8me1 H3S10ph, binder concentration: 500 nM)?
The value was 0.0149 ± 0.003.

And the “peptide microarray binding signal” value ([2]; peptide modifications: H3R8me1 H3S10ph, binder concentration: 10 nM)?
Its value is 0.0175 ± 0.0014.

What about the “peptide microarray binding signal” value ([2]; peptide modifications: H3R8me1 H3S10ph, binder concentration: 100 nM) of the same binder?
Its value is 0.0298 ± 0.002.

What about the “peptide microarray binding signal” value [3, 13] of the same binder?
The value was 0.00208 ± 0.00022.

What about the “peptide microarray binding signal” value [3, 14] of the same binder?
The value was 0.00217 ± 0.00011.

What about the “peptide microarray binding signal” value [4, 13] of the same binder?
The value was 0.00359 ± 0.00056.

And the “peptide microarray binding signal” value [4, 14]?
Its value is 0.00306.

What does the source list for QTARKSTGGKAPR [H3 5-17 Q T A Rme2a K S Tph G G K A P R]?
peptide microarray binding signal ([1]; peptide modifications: H3R8me2a H3T11ph, binder concentration: 50 nM): 0.00567 ± 0.00028; peptide microarray binding signal ([1]; peptide modifications: H3R8me2a H3T11ph, binder concentration: 500 nM): 0.008 ± 0.00083; peptide microarray binding signal ([2]; peptide modifications: H3R8me2a H3T11ph, binder concentration: 10 nM): 0.0111 ± 0.00069; peptide microarray binding signal ([2]; peptide modifications: H3R8me2a H3T11ph, binder concentration: 100 nM): 0.0171 ± 0.0015; peptide microarray binding signal [3, 15]: 0.00181 ± 0.00016; peptide microarray binding signal [3, 16]: 0.00257 ± 6e-05; peptide microarray binding signal [4, 15]: 0.0287 ± 0.023; peptide microarray binding signal [4, 16]: 0.00409 ± 0.0015

How did the “peptide microarray binding signal” value ([1]; peptide modifications: H3R8me2a H3K9me1, binder concentration: 50 nM) turn out when QTARKSTGGKAPR [H3 5-17 Q T A Rme2a Kme S T G G K A P R] was run?
The value was 0.0102 ± 0.00047.

And the “peptide microarray binding signal” value ([1]; peptide modifications: H3R8me2a H3K9me1, binder concentration: 500 nM)?
The value was 0.0208 ± 0.00058.

And the “peptide microarray binding signal” value ([2]; peptide modifications: H3R8me2a H3K9me1, binder concentration: 10 nM)?
The value was 0.0329 ± 0.0037.

And the “peptide microarray binding signal” value ([2]; peptide modifications: H3R8me2a H3K9me1, binder concentration: 100 nM)?
Its value is 0.0496 ± 0.0052.

What about the “peptide microarray binding signal” value [3, 17] of the same binder?
The value was 0.0224 ± 0.003.

What about the “peptide microarray binding signal” value [3, 18] of the same binder?
Its value is 0.0247 ± 0.0017.

What about the “peptide microarray binding signal” value [4, 17] of the same binder?
Its value is 0.0228 ± 0.0036.

And the “peptide microarray binding signal” value [4, 18]?
Its value is 0.0159 ± 0.0016.

Which “peptide microarray binding signal” value ([1]; peptide modifications: H3R8me1 H3K9me1, binder concentration: 50 nM) does the source give for QTARKSTGGKAPR [H3 5-17 Q T A Rme Kme S T G G K A P R] here?
Its value is 0.01 ± 0.0016.

What about the “peptide microarray binding signal” value ([1]; peptide modifications: H3R8me1 H3K9me1, binder concentration: 500 nM) of the same binder?
The value was 0.0241 ± 0.0051.

And the “peptide microarray binding signal” value ([2]; peptide modifications: H3R8me1 H3K9me1, binder concentration: 10 nM)?
Its value is 0.0382 ± 0.016.

And the “peptide microarray binding signal” value ([2]; peptide modifications: H3R8me1 H3K9me1, binder concentration: 100 nM)?
The value was 0.0483 ± 0.0026.

What about the “peptide microarray binding signal” value [3, 19] of the same binder?
The value was 0.0217 ± 0.00038.

And the “peptide microarray binding signal” value [3, 20]?
The value was 0.0201 ± 0.0019.

What about the “peptide microarray binding signal” value [4, 19] of the same binder?
The value was 0.034 ± 0.009.

And the “peptide microarray binding signal” value [4, 20]?
The value was 0.0236 ± 0.0018.

What does the source list for QTARKSTGGKAPR [H3 5-17 Q T A Rme Kme2 S T G G K A P R]?
peptide microarray binding signal ([1]; peptide modifications: H3R8me1 H3K9me2, binder concentration: 50 nM): 0.00934 ± 0.00073; peptide microarray binding signal ([1]; peptide modifications: H3R8me1 H3K9me2, binder concentration: 500 nM): 0.0296 ± 0.00077; peptide microarray binding signal ([2]; peptide modifications: H3R8me1 H3K9me2, binder concentration: 10 nM): 0.0501 ± 0.013; peptide microarray binding signal ([2]; peptide modifications: H3R8me1 H3K9me2, binder concentration: 100 nM): 0.0426 ± 0.0023; peptide microarray binding signal [3, 21]: 0.0281 ± 0.0026; peptide microarray binding signal [3, 22]: 0.0231 ± 0.00029; peptide microarray binding signal [4, 21]: 0.175 ± 0.029; peptide microarray binding signal [4, 22]: 0.0879 ± 0.0073

Which “peptide microarray binding signal” value ([1]; peptide modifications: H3R8me2a, binder concentration: 50 nM) does the source give for QTARKSTGGKAPR [H3 5-17 Q T A Rme2a K S T G G K A P R] here?
Its value is 0.00386 ± 0.00017.

What about the “peptide microarray binding signal” value ([1]; peptide modifications: H3R8me2a, binder concentration: 500 nM) of the same binder?
The value was 0.00367 ± 0.00047.

And the “peptide microarray binding signal” value ([2]; peptide modifications: H3R8me2a, binder concentration: 10 nM)?
The value was 0.00346.

And the “peptide microarray binding signal” value ([2]; peptide modifications: H3R8me2a, binder concentration: 100 nM)?
The value was 0.0034 ± 0.00021.

And the “peptide microarray binding signal” value [3, 23]?
Its value is 0.0114 ± 0.0019.

And the “peptide microarray binding signal” value [3, 24]?
Its value is 0.00793 ± 0.00067.

What about the “peptide microarray binding signal” value [4, 23] of the same binder?
The value was 0.00296 ± 0.00055.

And the “peptide microarray binding signal” value [4, 24]?
Its value is 0.00565 ± 0.0013.
